Screens as filed in PubChem BioAssay.
LASV entry inh: qHTS for Inhibitors of binding or entry into cells for Lassa Virus. Lassa virus pseudotype entry inhibition, cell reporter. Potency, µM (top dose mostly 37.9 µM), for the others: at the top dose activity change, negative = inhibition, most hits filed as inhibitors. 1.2% of 300,000 active; calls by dose curve; tested in HEK293 cells; note: potency is the fitted concentration of half-maximal effect; % is set by controls: 0 for no effect and ±100 for the full control effect; nearly all actives have a fitted effect of over 50% in size
MARV entry inh: qHTS for inhibitors of binding or entry into cells for Marburg Virus; Marburg virus pseudotyped entry inhibition, cell reporter; Potency, µM (top dose mostly 37.8 µM), for inactives: top-dose activity change, negative = inhibition, hits mostly inhibitors; 1.8% of 300,000 active; calls by dose curve; tested in HEK293 cells; note: potency is the fitted concentration of half-maximal effect; % is set by controls: 0 for no effect and ±100 for the full control effect
FMDV antiviral: High Throughput Screening for Foot and Mouth Disease Virus Antivirals. 1.2% of 410,000 active. FMDV antiviral cell-based qHTS. AID 1159524, 2015. Potency, µM (series often up to 57.9 µM), inactives show at the highest dose activity change, negative = inhibition, hits mostly inhibitors; calls by dose curve; tested in HEK293T cells; note: read-out not given here; potency is the fitted concentration of half-maximal effect; % is set by controls: 0 for no effect and ±100 for the full control effect; nearly all actives have a fitted effect of over 45% in size
Shiga inhibitor: A qHTS for Small Molecule Inhibitors of Shiga Toxin; Vero cells, Shiga toxin protein synthesis inhibition reporter; inhibition, % at 38.7 µM; 9.2% of 290,000 active; in the data active = inhibition mostly above about 28%, no sharp cut-off; inactive = mostly below about 43%; note: 0% is about no effect
HCV inh: qHTS Assay for Inhibitors of Hepatitis C Virus (HCV); AID 651820, 2012; Potency, µM (highest dose often 41.8 µM), without a hit: at the top dose activity change, negative = inhibition, usual class: inhibitors; Huh7.5.1 HCVcc-Cre infection, luciferase reporter, 44 h; 3.4% of 340,000 active; active = well fitted inhibition curve with a large enough effect; inconclusive = small, poorly fitted or top-dose-only effect, or another doubt; inactive = no such curve, though single readings can be large or run the other way; note: potency is the fitted concentration of half-maximal effect; % is set by controls: 0 for no effect and ±100 for the full control effect
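A cell-based infection assay in which seeded cells (1,000 per well) receive test compound after 4 h, are inoculated with HCVcc-Cre at approximately 0.5 moi, and are incubated 44 h before luminescence detection.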
Cycloheximide cs: Cycloheximide Counterscreen for Small Molecule Inhibitors of Shiga Toxin; 12% of 300,000 active; AID 2314, 2010; max response, %; cell reporter, cycloheximide protein synthesis inhibition counterscreen; in the data active = max response mostly above about 13%, no sharp cut-off; inactive = mostly below about 14%; note: read at 38.3 µM for the half of the compounds with a filed dose; 0% is about no effect
An asterisk follows results filed as active; ? = inconclusive; nt = not tested or not shown; [ ] = another dose, or the depositor's remark. Only some compounds are listed: those with a hit (about 13% of all), similar ones and a draw of the others.

SMILES	LASV entry inh	MARV entry inh	FMDV antiviral	Shiga inhibitor	HCV inh	Cycloheximide cs
COc1ccc(-c2c(-c3ccc(O)cc3O)n[nH]c2C)cc1OC	?	?	?	-20	?	4
O=C(NCc1ccco1)C1CCN(C(=O)c2ccc(Cl)cc2)CC1	nt	nt	-22%	nt	18%	nt
CCOC(=O)C1CCN(S(=O)(=O)c2ccc(NC(C)=O)c(Cl)c2)CC1	3%	13%[46.1 µM]	-21%	-14	12%	-1
CC(C)C/C=C1\CCc2c([nH]c3ccccc23)C1=O	0%[46.1 µM]	11%[46.1 µM]	22%	88*	-15%	46*
CC(=O)c1ccc(Sc2ccc(C(C)=O)cc2)cc1	?	12%	-18%	40*	4%	37*
O=[N+]([O-])c1ccc(N2CCOCC2)nc1	8%	2%	nt	-8	19%	3
O=C(Nc1ccncc1)c1sc2ccccc2c1Cl	-20%	?	11%	72*	?	26*
O=C1[C@@H]2[C@@H]3C[C@@H]([C@H]4ON=C(c5ccc(Cl)cc5Cl)[C@@H]34)[C@@H]2C(=O)N1C1CCCCC1	?	?	-18%	-9	?	31*
CNC(=O)c1ccsc1NC(=O)c1ccc(S(=O)(=O)N2CCCc3ccccc32)cc1	16µM*	?	?	-1	10µM*	3
CC(C)CCCC(C)C1CCC2C3C(=O)C=C4CC(O)CC[C@@]4(C)C3CC[C@@]12C (some centres undefined)	nt	nt	0%	nt	nt	nt
COc1ccc(C2=CSC3=NCCN23)cc1OC	nt	nt	2%	nt	13%	-1
CC(=O)Nc1ccc(NC(=O)C23CC4CC(C2)CC(n2cnc(Br)n2)(C4)C3)cc1	-17%	-5%[46.1 µM]	-1%	-11	0%	-1
COc1cccc(C(=O)OCc2ccccc2C#N)c1O	11%	?	33%	36	-6%	21*
O=C(Nc1ccc2c(c1)nc1n2CCSC1)c1ccccc1	?	?	-9%	43*	-24%	40*
COc1ccc(CCN2CCCC(CN(C)Cc3cccc(OC)c3)C2)cc1 (centres undefined)	?	?	-8%	-2	7.9µM*	5
O=C(/C=C/c1ccccc1)Nc1ncn[nH]1	?	?	0%	29	?	26*
CCCOP(=O)(c1ccc(N(C)C)cc1)C(O)c1ccc(Cl)cc1Cl (centres undefined)	?	?	-17%	-1	9%	-3
COc1ccc(-c2cc3nc(C)cc(NCCO)n3n2)cc1	?	11%	nt	24	-14%	22*
COc1cccc(-c2nc(C#N)c(N3CCN(C(=O)c4ccco4)CC3)o2)c1	-26%	-1%	-11%	-3	nt	-2
COc1ccc(-n2c(CCC(=O)O)ccc2-c2ccccc2)cc1	?	nt	9%	17	4%	8
COc1cc(OC)cc(-c2nc3cc(C)ccc3o2)c1	?	?	30%	104*	?	58*
O=c1[nH]c(SCc2ccc(Cl)cc2)nc2[nH]ncc12	nt	nt	4%	27	4%	19*
Cc1ccc(-c2nn3c(C)nnc3c3ccccc23)cc1S(=O)(=O)NCCO	2%	9%[14.2 µM]	85%	6	?	-1
COc1ccc(-n2ncc3c(NCC(C)C)ncnc32)cc1	?	?	-30%	19	14µM*	15
CCn1cc(C(=O)N2CCCCC2)c(=O)c2cc(S(=O)(=O)N3CCC(C)CC3)ccc21	-13%	7%	5%	10	7%	23*
SMILES	LASV entry inh	MARV entry inh	FMDV antiviral	Shiga inhibitor	HCV inh	Cycloheximide cs
O=C(CSc1c2c(nc3cc(Cl)ccc13)CCCC2)NCCCN1CCOCC1	nt	nt	?	-24	?	-8
c1csc(CNc2nc(CN3CCCC(c4nc5ccccc5o4)C3)nc3ccccc23)c1 (centres undefined)	nt	nt	8%	nt	nt	nt
Cc1csc(=NC(=O)c2ccccc2)n1Cc1ccco1	6%	-6%	nt	28	10%	11
Cc1cccc(NC(=O)CSc2nnc(-c3cc(C)n(-c4ccccc4)c3C)o2)c1C	?	-5%	6%	33*	-18%	25*
CCCNS(=O)(=O)c1cccc(C(=O)OCc2cc(=O)oc3cc(OC)ccc23)c1	?	?	28%	61	-27%	19*
CCN(CC)C(NC(=O)c1ccccc1)C(=O)c1ccccc1 (centres undefined)	7%	0%	21%	40	13%	55*
Cn1cc([N+](=O)[O-])c(C(=O)Nc2ccc(-c3nc4ccccc4o3)cc2)n1	nt	nt	-43%	69*	?	39*
COc1ccccc1NC(=O)c1ccc2oc(=O)c(S(=O)(=O)c3ccccc3)cc2c1	?	6%[46.1 µM]	28µM*	nt	nt	nt
Cc1cc(C)nc(Sc2ccc(/C=C(\C#N)C(=O)Nc3ccccc3)o2)n1	2%	14%	nt	14	-14%	15
CCOc1ccc(Nc2nc3ccccc3n2C)cc1	-1%	13%	37%	nt	0%	nt
COc1cc(OC)c(OC)cc1CN1CCN(c2ccccc2OC)CC1	31%[14.3 µM]	-15%	-1%	-6	0%	-3
CCCN1CCN(CCCNC(=O)CN2C(=O)c3cccnc3Oc3ccc(C)cc32)CC1	-3%[46.1 µM]	3%[46.1 µM]	-12%	11	4%	5
COc1cc2cccc(OC)c(=O)c2c(O)c1OC	-1%[46.1 µM]	23%[46.1 µM]	7%	23	5%	34*
CCC(=O)N1c2ccccc2C(N(C(=O)CC)c2ccccc2)CC1C (centres undefined)	-23%	?	-3%	23	6%	5
CCOC(=O)/C(=C\c1cn(C)c2ccccc12)[N+](=O)[O-]	0%	14%	28µM*	-6	8%	15
Oc1c(I)cc(Cl)c2cccnc12	-15%	24%	-29%	-14	?	-3
COc1ccc(Cl)cc1Nc1nc(C)cc(=O)[nH]1	9%	-7%	-14%	2	10µM*	-2
CC1CCCC/C1=N\NC(=S)Nc1ccccc1 (centres undefined)	nt	nt	25%	30	11%	18*
CN1CCC2=C[C@@H](O)[C@@H]3OC(=O)c4cc5c(cc4C3C21)OCO5 (some centres undefined)	nt	nt	-18%	nt	nt	nt
Cc1cccc(C(=O)NC2CC3CCCC(C2)N3Cc2ccccc2)c1 (centres undefined)	-11%[46.1 µM]	3.2µM*	-5%	-12	-1%	-1
CC(=O)N(C)c1cc([N+](=O)[O-])ccc1OCc1ccccc1	12%	2%	-24%	nt	6%	nt
O=C(COc1ccccc1)Nc1ccccc1F	?	17%	70%	nt	25%	33*
O=C(Nc1ncc(Cc2ccccc2Cl)s1)c1ccc2c(c1)CC(c1ccccc1)OC2=O (centres undefined)	16%[46.1 µM]	14%[46.1 µM]	-18%	nt	nt	nt
Cn1c(N)c(C(=O)/C=C/c2ccccc2)c(=O)[nH]c1=O	1%[46.1 µM]	?	50%	69*	12%	48*
CC(=O)c1cccc(NC(=O)NC2CC3CCCC(C2)N3CC(C)C)c1 (centres undefined)	22%	?	17%	11	-6%	-1
N/C(=N/OCc1cccc([N+](=O)[O-])c1)c1nonc1N	18%	2%	-19%	17	-17%	7
O=C(O)CSc1cccc[n+]1[O-]	1%	2%	4%	-8	5%	1
